In PubChem BioAssay:
A number with no mark means an inactive call. No rule for the calls is given here.

tested on: Aerobactin synthetase IucA (Klebsiella pneumoniae, hypervirulent); assay: IucA enzyme inhibition, biochemical, LOPAC library, absorbance readout (AID 1346212); conditions: IucA enzyme assay, absorbance (OD) readout; hits give low values;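 tested at 8 µM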;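 also: 100% = no compound wells and 0% = no enzyme wells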

Row | Structure (SMILES) | remaining activity
1 | Oc1cc(O)cc(/C=C/c2ccc(O)c(O)c2)c1 | 125%
2 | CC[N+](C)(C)c1cccc(O)c1 | 86.8%
3 | N[C@@H](Cc1cnc[nH]1)C(=O)O | 113%
4 | NCC(O)C1CCCCCCC1 (stereo not given) | 92.7%
5 | Cn1ccnc1 | 101%
6 | NC/C=C\C(=O)O | 124%
7 | N#Cc1cc2nc(O)c(O)nc2cc1[N+](=O)[O-] | 86.8%
8 | COc1ccccc1N1CCN(CCN(C(=O)C2CCCCC2)c2ccccn2)CC1 | 119%
9 | CC(=O)OCC(=O)[C@@]1(O)CC[C@H]2[C@@H]3CCC4=CC(=O)CC[C@]4(C)[C@H]3C(=O)C[C@@]21C | 102%
10 | N=C(N)c1ccc(N)cc1 | 112%
11 | Nc1ncnc2c1nc(Br)n2C1OC2COP(=O)(O)O[C@@H]2C1O (stereo not given in full) | 113%
12 | O=c1cc(-c2ccccc2)[nH]c2nc(Cl)ccc12 | 117%
13 | Cc1cccc(C)c1NC(=O)C[N+](C)(C)C | 116%
14 | O=C(CCCN1CCC(O)(c2cccc(C(F)(F)F)c2)CC1)c1ccc(F)cc1 | 101%
15 | Cc1cccc(C)c1OCC(C)N (stereo not given) | 113%
16 | CC1(C)CCC=[N+]1[O-] | 120%
17 | CCNC(=O)[C@H]1O[C@@H](n2cnc3c(N)nc(NCCc4ccc(CCC(=O)O)cc4)nc32)C(O)[C@H]1O (stereo not given in full) | 109%
18 | C=CC[C@H](N)C(=O)O | 95.7%
19 | O=C(NCC1CCCCN1)c1cc(OCC(F)(F)F)ccc1OCC(F)(F)F (stereo not given) | 91.1%
20 | S=C(Nc1ccccc1)Nc1nccs1 | 125%

Row | Structure (SMILES) | remaining activity
21 | O=C1N(c2ccccc2)c2ccccc2C1(Cc1ccncc1)Cc1ccncc1 | 114%
22 | NC(=O)C(=O)O | 121%
23 | CN(C)C(=O)/N=N/C(=O)N(C)C | 93.2%
24 | NC[C@@H]1O[C@H](C23CC4CC(CC(C4)C2)C3)Cc2c1ccc(O)c2O | 111%
25 | COC(=O)c1c(-c2cc(OC)c(OC)c(OC)c2)c2ccc(OCc3ccccn3)cc2c(=O)n1-c1ccc(N)cc1 | 86.8%
26 | CN1CCC(=C2c3ccccc3C=Cc3ccccc32)CC1 | 123%
27 | Oc1ccccc1O | 112%
28 | O=C(NCCO)c1ccc2c(c1)nc(Nc1cccc(Cl)c1)c1ccncc12 | 90%
29 | NC(=O)c1ccccc1 | 109%
30 | COc1cc2ncnc(Nc3cccc(Cl)c3)c2cc1OC | 106%
31 | CCn1c(=O)[nH]c2cc(Cl)c(Cl)cc21 | 98.7%
32 | N#C/C(=C\c1c[nH]c2ccccc12)C(=O)c1ccc(O)c(O)c1 | 97.5%
33 | CC(C)(C)c1onc(OCP(=O)(O)O)c1CC(N)C(=O)O (stereo not given) | 112%
34 | O=C(O)Cc1ccc(O)c(O)c1 | 107%
35 | Nc1nc(SCc2ccc([N+](=O)[O-])cc2)c2ncn([C@@H]3O[C@H](CO)[C@H](O)C3O)c2n1 (stereo not given in full) | 107%
36 | c1ccc(-c2ccccn2)nc1 | 75.1%
37 | CC(C)C[C@H](NP(=O)(O)O[C@@H]1O[C@@H](C)[C@H](O)[C@@H](O)[C@H]1O)C(=O)N[C@@H](Cc1c[nH]c2ccccc12)C(=O)O | 89.8%
38 | C[C@@H](NC(=O)/C(C#N)=C/c1ccc(O)c(O)c1)c1ccccc1 | 97.8%
39 | Nc1cc(=O)[nH]c(N)n1 | 126%
40 | COC(=O)C(C)(N)Cc1ccc(O)cc1 (stereo not given) | 114%
